Common to all, as to assay: Primary qHTS to identify gynecologic anti-cancer compounds using libraries of approved drugs and bioactive compounds (AID 1345084); further: nearly all actives have a fitted effect of over 55% in size
(In general: In qHTS, concentration-response curves come from the screen itself.)

One assay has as its system CAOV3. The note with it: Gynecologic cancer cell panel viability, ATPlite luminescence, 48 h; series mostly up to 57.5 µM. The procedure, abridged:
(§1)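 Luminescence from the ATPlite ATP-monitoring reagent indicates viable cell number; lower signal means cytotoxicity. Cells received compound 16 h after seeding and were exposed for 48 h across five concentrations.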
Background: In ATP-based viability assays light output follows the ATP content of the culture.

In another assay the test system is JEG-3. As to conditions: Gynecologic cancer cell panel viability, ATPlite luminescence, 48 h; series mostly up to 57.5 µM. The procedure, abridged: as §1
A further assay deals with OV90. The note with it: Gynecologic cancer cell panel viability, ATPlite luminescence, 48 h; series mostly up to 57.5 µM. The essentials: as §1
A further assay deals with SKOV3. The note with it: Gynecologic cancer cell panel viability, ATPlite luminescence, 48 h; series mostly up to 57.5 µM. The procedure, abridged: as §1
Another assay concerns HeLa. The note with it: Gynecologic cancer cell panel viability, ATPlite luminescence, 48 h; series mostly up to 57.5 µM. The procedure, abridged:
as §1

The next assay concerns Hek293T. As to conditions: Gynecologic cancer cell panel viability, ATPlite luminescence, 48 h, control line for the selectivity index; series mostly up to 57.5 µM. The essentials:
as §1

Another assay deals with PA-1. As to conditions: Gynecologic cancer cell panel viability, ATPlite luminescence, 48 h; series mostly up to 57.5 µM. The essentials:
as §1

A further assay concerns Tov-21-G. The note with it: Gynecologic cancer cell panel viability, ATPlite luminescence, 48 h; series mostly up to 57.5 µM. The procedure, abridged:
as §1

The test system of another assay is Es-2. As to conditions: Gynecologic cancer cell panel viability, ATPlite luminescence, 48 h; series mostly up to 57.5 µM. The procedure, abridged: as §1
Another assay relates to Tov112D. The note with it: Gynecologic cancer cell panel viability, ATPlite luminescence, 48 h; series mostly up to 57.5 µM. The procedure, abridged: as §1
Another assay has as its system CASKI. As to conditions: Gynecologic cancer cell panel viability, ATPlite luminescence, 48 h; series mostly up to 57.5 µM. The essentials: as §1

Inconclusive results are not listed. A number with no mark means an inactive call. Activity calls are given as the source filed them. The call rests on the fitted dose curve; in most records, active means well fitted cell-killing curve with a large enough effect; inconclusive means small, poorly fitted or top-dose-only effect, or effect the other way; inactive means flat fitted curve, though single readings scatter.
On the % scale 0 is the no-effect control and ±100 the full control effect; potency means the concentration at half of the fitted maximal effect.

`CN(C)CCN(Cc1ccc(-c2ccc(CNCCc3ccccc3)cc2)cc1)C(=O)CCC1CCCC1`: the Potency was 5.62 µM (active) with CAOV3, 25.1 µM (active) with JEG-3, 22.4 µM (active) in the assay on OV90 and 15.8 µM (active) with SKOV3.

For the compound `CC(=O)C1=CCC2C3CC=C4CC(O)CC(O)C4(C)C3C(O)CC12C` (stereo unspecified), the Potency entry in the assay with CAOV3, in the assay with HeLa, with Hek293T, with JEG-3, in the assay with OV90 and with PA-1 was “inactive” throughout.

On to `CC[C@@H](C)Nc1cc(C(=O)NC2CC3CC[C@@H](C2)N3c2ccc(C(=O)C3CC3)cn2)c(C)cc1C(N)=O` (stereo partly specified), for which the Potency with CAOV3 is 0.794 µM (active); in the assay with Hek293T, 0.316 µM (active); in the assay with OV90, 0.316 µM (active); in the assay with PA-1, 0.316 µM (active); in the assay with Tov-21-G, 0.398 µM (active).

For the compound `CN1CC2CN(c3ccc4oc5ccccc5c(=O)c4c3)CC2C1` (stereo unspecified), the Potency entry in the assay on CAOV3, with Es-2, in the assay with HeLa, in the assay on Hek293T, in the assay on JEG-3 and with PA-1 was “inactive” each time. The Potency result in the assay with Tov-21-G and with Tov112D was “inactive” in each case.

For `Cn1cc(-c2ccc(S(=O)(=O)n3ccc(/C=C/C(=O)Nc4ccccc4N)c3)cc2)cn1`, the Potency in the assay on CAOV3 was 17.8 µM (active); in the assay with Es-2, 8.91 µM (active); with HeLa, 10 µM (active); in the assay on JEG-3 it was 10 µM (active); in the assay on OV90, 15.8 µM (active); in the assay on PA-1 it was 7.08 µM (active). For the same compound, in the assay on Tov112D, the Potency is 4.47 µM (active).

Regarding `CC(C)S(=O)(=O)NC[C@H](C)c1ccc(-c2ccc(CCNS(C)(=O)=O)cc2)cc1`, the Potency result in the assay with CAOV3, in the assay on Es-2, in the assay on HeLa, with JEG-3, with PA-1 and with Tov-21-G was “inactive” in each case. Moreover, the Potency in the assay with Hek293T is 8.91 µM (active); in the assay with SKOV3, 17.8 µM (active).

As for `Cc1ccc(-c2c(C(=O)CCl)n(CCCO)c3ncnc(N)c23)cc1`, the Potency entry in the assay with CASKI, in the assay on HeLa, in the assay on Hek293T, with JEG-3, in the assay on OV90 and in the assay with PA-1 was “inactive” throughout. Besides, the Potency entry in the assay on SKOV3, in the assay with Tov-21-G and in the assay on Tov112D was “inactive” throughout.

Consider `C=C(C)C(=O)OC1CC2(C)OC(=CC2=O)C(=C)CC2OC(=O)C(=C)C12` (stereo unspecified), for which the Potency entry in the assay on CASKI, with HeLa and with JEG-3 was “inactive” each time. For the same compound, the Potency was 4.47 µM (active) in the assay on Es-2; 6.31 µM (active) in the assay on Hek293T; 7.94 µM (active) in the assay with PA-1; 10 µM (active) in the assay with SKOV3; 4.47 µM (active) in the assay with Tov-21-G.

For `CC1CCCC(O)CC(=O)c2c(O)cc(O)cc2CC(=O)O1` (stereo unspecified), the Potency entry with CAOV3, in the assay on JEG-3, with OV90 and in the assay with Tov-21-G was “inactive” each time.

`C=C1C(=O)O[C@@H]2[C@H]1CC(=O)[C@H](C)[C@@](O)(C(=O)/C=C/C)[C@H]2OC(=O)C(C)CC` (stereo partly specified): the Potency with CASKI is 10 µM (active); with Hek293T, 10 µM (active); with PA-1 it was 11.2 µM (active); with Tov-21-G, 12.6 µM (active). The Potency entry with HeLa, in the assay on JEG-3 and in the assay with OV90 was “inactive” in each case.

Turning to `Fc1ccc(-n2cc(CCCCN3CCC4(CC3)OCc3ccccc34)c3ccccc32)cc1`, the Potency result in the assay on CASKI, in the assay with Es-2, in the assay on HeLa, with Hek293T, in the assay on JEG-3 and with Tov-21-G was “inactive” each time.

In the case of `C=C1C(=O)O[C@H]2CC(=C)[C@H]3CC[C@@](C)(O)[C@@H]3CC12` (stereo partly specified), the Potency entry in the assay with CASKI, with Es-2, in the assay with HeLa, in the assay with OV90 and with Tov112D was “inactive” in each case.

For `COc1cc(CCO)ccc1O[C@@H]1O[C@H](CO)[C@@H](O)[C@H](O)[C@H]1O`, the Potency result in the assay with CAOV3 and in the assay with OV90 was “inactive” in each case.

As for `C[C@H]1[C@H](/C=C/c2ccc(-c3ccccc3C#N)cn2)[C@@H]2[C@@H](C)OC(=O)[C@@H]2C[C@@H]1C`, the Potency result with CAOV3 and in the assay on OV90 was “inactive” in each case. For the same compound, in the assay on Tov112D, the Potency is 20 µM (active).

On to `CO[C@@H]1CC(OC2CCC3(C)C(CCC45CCC(C6=CC(=O)OC6)C(C)(CCC43)C5=O)C2)O[C@H](C)[C@@H]1O[C@@H]1O[C@H](CO[C@@H]2O[C@H](CO)[C@@H](O)[C@H](O)[C@H]2O)[C@@H](O)[C@H](O)[C@H]1O` (stereo partly specified), for which the activity change, negative = cytotoxicity was -0.149% [at 11.6 µM] with CASKI and -22.2% [at 11.6 µM] in the assay with OV90. Also, the Potency in the assay on Es-2 was 3.16 µM (active); in the assay with Tov-21-G, 3.16 µM (active); with Tov112D it was 2.82 µM (active).

Regarding `Nc1nc(Nc2ccc3c(c2)CCC(N2CCCC2)CC3)nn1-c1cc2c(nn1)-c1ccccc1CCC2` (stereo unspecified), the Potency with CAOV3 was 7.94 µM (active); in the assay on SKOV3, 7.08 µM (active); with Tov-21-G, 22.4 µM (active). The Potency entry with JEG-3 and with OV90 was “inactive” in each case.

On to `C=C1C(=O)O[C@H]2C[C@@H](C)[C@@H]3CCC(=O)[C@@]3(C)C[C@H]12`, for which the Potency was 7.94 µM (active) in the assay with CASKI, 25.1 µM (active) in the assay on Hek293T, 15.8 µM (active) with JEG-3 and 22.4 µM (active) in the assay with OV90. For the same compound, the Potency entry in the assay with HeLa and with Tov112D was “inactive” in each case.

Regarding `O=C1C(Cc2ccc(O)cc2)N2C(=O)CCN(C(=O)NCc3ccccc3)C2CN1Cc1cccc2ccccc12` (stereo unspecified), the Potency entry with CASKI and in the assay with JEG-3 was “inactive” throughout. The Potency with Es-2 was 8.91 µM (active); with SKOV3, 20 µM (active); in the assay with Tov-21-G, 7.94 µM (active).

`Cc1nnc(C[C@@H]2C=C(c3ccc(Cl)cc3)c3ccccc3-n3c(C)nnc32)o1`: the Potency result in the assay with CASKI is “inactive”. In addition, the Potency with Es-2 was 12.6 µM (active); in the assay on OV90 it was 20 µM (active).

Consider `CC1=CC2/C=C(\C)CCC(O)C(=O)C(O)CC(=O)C23C(=O)NC(CC(C)C)C3C1C` (stereo unspecified), for which the Potency entry in the assay with CASKI, with Es-2, in the assay on HeLa, in the assay with Hek293T, in the assay on JEG-3 and with OV90 was “inactive” in each case. Moreover, the Potency result in the assay on PA-1, in the assay on Tov-21-G and in the assay on Tov112D was “inactive” each time.

As to `Cc1ccc(C)c(-c2cc(C(F)(F)F)nn2-c2ccc(S(N)(=O)=O)cc2)c1`, the Potency result in the assay with CASKI was “inactive”. In the assay with HeLa, the Potency was 31.6 µM (active).

In the case of `O=C(NNc1nc2cc(F)ccc2n2cccc12)c1cnccn1`, the Potency result in the assay on CASKI, in the assay with HeLa and in the assay on JEG-3 was “inactive” each time. For the same compound, the Potency is 7.08 µM (active) with Es-2; 3.55 µM (active) with Hek293T; 5.01 µM (active) in the assay with OV90; 3.55 µM (active) with PA-1; 8.91 µM (active) in the assay with Tov-21-G; 6.31 µM (active) in the assay with Tov112D.

Source of the values: PubChem BioAssay (NCATS).
